We go through 40 sequences from the supplement of paper PMC10338343.

± gives the standard deviation. The full ranking holds about 6,600 sequences; the median of “pre-steady-state target cleavage rate” is about 0.07, and the highest 2% start at about 0.72. The sample holds the highest values, similar sequences and a random draw of the others, so the mix is not that of the screen.
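Further: 1 nM active piRISC with 0.1 nM target library at 33 °C single turnover.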

The test concerns MIWI (PIWIL1) piRISC loaded with Kctd7 piRNA (30 nt). The test is described as follows: pre-steady-state target cleavage rate (min^-1); MIWI and MILI are mouse PIWI proteins and EfPiwi is from a freshwater sponge; tags in brackets are library labels; higher = faster piRNA-guided slicing of the target. The conditions noted are these: guide: Kctd7 piRNA 5'p-UGUUAAUCUCUCAGAGAAGGUGACAGUGAU; auxiliary factor: 500 nM mouse GTSF1. Put shortly: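 The pre-steady-state cleavage rate was derived from a burst-and-steady-state fit of Cleave-'n-Seq data. For these assays, 1 nM active affinity-purified piRISC loaded with a single synthetic guide was mixed with […] a transcribed, DNA-blocked target RNA library in HEPES–potassium acetate buffer at 33 °C, with or without 500 nM GTSF1 partner protein, for 0–8 or 0–960 min. Sequencing counts of uncleaved targets were normalised to depth and to weakly complementary targets, and k3 was capped at 0.0001 min^-1 after three trials were pooled.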
Regarding AUCACUCUCACCUUCUCUGAGAGAUUAACA, the “pre-steady-state target cleavage rate” value was found to be 0.551 ± 0.029.

With UAGUGUGUCACCUUCUCUGAGAGAGUAACA, the “pre-steady-state target cleavage rate” value was found to be 0.394 ± 0.046.

As for UACACUGUCACGUUCUCUGAGAGAUUAACA, the “pre-steady-state target cleavage rate” value is 0.743 ± 0.037.

For the sequence UAGAGUGUCACCUUCUCUGAGAGAUAAACA, the “pre-steady-state target cleavage rate” value worked out at 0.362 ± 0.038.

As to UUCUGUGUCACCUUCUCUGAGAGAUUAACA, the “pre-steady-state target cleavage rate” value came to 0.224 ± 0.022.

Turning to UAGACUGUCACCGUCUCUGAGAGAUUAACA, the “pre-steady-state target cleavage rate” value was 0.769 ± 0.037.

Consider UAGACUGUCACCUUGUCUGAGAGAUUUUGA, for which the “pre-steady-state target cleavage rate” value was determined as 0.234 ± 0.066.

Regarding UAGACUGUCACCUACUCUGAGAGUUUAACA, the “pre-steady-state target cleavage rate” value stood at 0.147 ± 0.023.

On to UUCACUGUCACGUUCUCUCAGAGAUUAACA, for which the “pre-steady-state target cleavage rate” value is 0.0729 ± 0.0078.

As to UUCACUGUCUCCUUCACUGAGAGAUUAACA, the “pre-steady-state target cleavage rate” value worked out at 0.393 ± 0.032.

Consider UACACUGUCUGCUUCUCUGAGAGAUUAACA, for which the “pre-steady-state target cleavage rate” value was found to be 0.708 ± 0.043.

UUCUCUGUCAGCUUCUCUGAGAGAUUAACA: the “pre-steady-state target cleavage rate” value was 0.586 ± 0.028.

On to AACACUGUCACCUUCUCUGAGAGAUUAAGA, for which the “pre-steady-state target cleavage rate” value worked out at 0.189 ± 0.026.

As to UACACUGUCACCUUCUCCGAGAGAUUAACA, the “pre-steady-state target cleavage rate” value was determined as 0.351 ± 0.051.

Consider UACACUGUCACCUUCUCUCUGAGAUUAACA, for which the “pre-steady-state target cleavage rate” value was determined as 0.0197 ± 0.0062.

For the sequence UAGUCUGUCUCCAUCUCUGAGAGAUUAACA, the “pre-steady-state target cleavage rate” value came to 0.509 ± 0.034.

On to AUCACUGAGACCUUCUCUGAGAGAUUAAGA, for which the “pre-steady-state target cleavage rate” value came out at 0.17 ± 0.033.

Regarding UUGACUGUCUCCUUCUCUGAGAGAUUAACA, the “pre-steady-state target cleavage rate” value turned out to be 0.746 ± 0.04.

For AUCUCUGUCACCUUGUCUGAGAGAUUAACA, the “pre-steady-state target cleavage rate” value is 0.394 ± 0.06.

For the sequence UAGACUGUCACCUGUCUCUGAGAGAUUAACA, the “pre-steady-state target cleavage rate” value turned out to be 0.561 ± 0.036.

For the sequence UACACUGAGACCUUCUCUGAGAGAUUAUGA, the “pre-steady-state target cleavage rate” value amounted to 0.0374 ± 0.015.

With UUCACUGUCGCCUUCUCUGAGAGAUUAACA, the “pre-steady-state target cleavage rate” value was determined as 0.665 ± 0.043.

UAGUGACACACCUUCUCAGAGUGAUUAACA: the “pre-steady-state target cleavage rate” value was determined as 0.00558 ± 0.0037.

Consider UAGUGACUCACGUUCUCUGAGAGAUAAACA, for which the “pre-steady-state target cleavage rate” value is 0.119 ± 0.022.

Regarding AUGACUGUCACCUUCUCUGAGAGAUUAACA, the “pre-steady-state target cleavage rate” value turned out to be 0.771 ± 0.037.

UACCUGUCACCUUCUCUGAGAGAUUAACA: the “pre-steady-state target cleavage rate” value was 0.773 ± 0.051.

UUCACUGUCACUUUCUCUGAGAGAUUAACA: the “pre-steady-state target cleavage rate” value was 0.691 ± 0.026.

UACACUGUCACCUUCUCAGAGAGAAUAACA: the “pre-steady-state target cleavage rate” value was 0.076 ± 0.021.

Consider UUCAGCUGUCACCUUCUCUGAGAGAUUAACA, for which the “pre-steady-state target cleavage rate” value is 0.681 ± 0.037.

Take UAGACUGUCAGCUUCUCUGUGAGAUUAACA: the “pre-steady-state target cleavage rate” value worked out at 0.198 ± 0.0095.

Turning to UAGUGACAGCCCUUCUCUGAGAGAUUAACA, the “pre-steady-state target cleavage rate” value came to 0.184 ± 0.019.

Turning to UAGUCAGUCACCAUCUCUGAGAGAUUAACA, the “pre-steady-state target cleavage rate” value is 0.706 ± 0.04.

For AUCACAGUCACCAUCUCUGAGAGAUUAACA, the “pre-steady-state target cleavage rate” value was 0.771 ± 0.036.

With UACACUGCCACCUUCUCUGAGAGAUUAACA, the “pre-steady-state target cleavage rate” value was determined as 0.613 ± 0.035.

For UACACUAGUCACCUUCUCUGAGAGAUUAACA, the “pre-steady-state target cleavage rate” value was 0.663 ± 0.029.

With UACACUGUCACCAUCUCUGAGAGAUUAACA, the “pre-steady-state target cleavage rate” value is 0.532 ± 0.044.

With UAGUCUAGUCACCUUCUCUGAGAGAUUAACA, the “pre-steady-state target cleavage rate” value worked out at 0.67 ± 0.035.

For AUCUCUGUCACCUUCUCUGAGAGAUUUUGA, the “pre-steady-state target cleavage rate” value came out at 0.191 ± 0.042.

With UAGACUCUCACCUUCUCUGAGAGAUUUUGA, the “pre-steady-state target cleavage rate” value was determined as 0.0479 ± 0.011.

In the case of UACACACUCACCUUCUCUGAGAGAUUAACA, the “pre-steady-state target cleavage rate” value is 0.568 ± 0.044.
